The record followed here is PubChem BioAssay.

Active and inactive are the calls of the source.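 The calls were made as follows, unless noted: active = NADPH fluorescence slope more negative than the mean of all samples by about 3 SD, 99.7% confidence; inactive = the rest.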

Assay [1] in a line: inhibitors of TNFa-induced NFkB p65 translocation, primary screen, imaging, HUVEC, MLSMR starter and 10KST1 sets (AID 438;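 active = inhibition above 20% together with a positive visual image hit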;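 also: compound added about 3h40 before a 20 min TNFalpha stimulation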;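 as to inhibition: signal is the nuclear over cytoplasmic p65 intensity ratio per well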). The following applies: HUVEC TNFa-induced p65 nuclear translocation; cell count: measured here: nuclei count (cytotoxicity indicator), at 2.08 µM; inhibition: at 2 µM, stronger effect = higher value, 0% TNFa-plus-vehicle, 100% no-TNFa wells.
Assay [2] in a line: reduction of polyQ htt aggregates in cells – imaging, exon1htt(103Q)mCFP cells, high-content imaging, primary screen (AID 483;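 active = visual image review flags a hit and inhibition of aggregation exceeds 20%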;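 also: compound exposure lasted 3 days before fixation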;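 as to nuclei count: percent of the per-plate median nuclei count of sample wells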). The following applies: exon1htt(103Q)mCFP cell line, aggregate imaging, at 2 µM; inhibition of aggregation: stronger effect = higher value; nuclei count: measured here: cell count, toxicity.
Assay [3] is described as follows: endothelial E-selectin expression blockers – imaging, HUVEC, immunofluorescence, MLSMR starter and 10KST1 sets, primary screen (AID 487;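 active = visually confirmed hit in the image check and inhibition above 20%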;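 as to inhibition: signal is fraction of cell area covered by stained E-selectin grains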;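 as to nuclei count: 100% = median nuclei count of all wells on the same plate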). The following applies: HUVEC TNFalpha-induced E-selectin immunofluorescence imaging, at 2 µM; inhibition: stronger effect = higher value; nuclei count: measured here: cell number, toxicity.
Assay [4] addresses Voltage-gated potassium channel subunit beta-2 (Rattus norvegicus) (UniProt P62483). Description: inhibitors of rat Kvbeta2 reductase activity – biochemical, NADPH fluorescence, primary screen (AID 622;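 active = fluorescence slope higher than the sample average by over 3 SD, cut at about -0.22 in these data, passing the limit was not always enough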;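 also: slope of raw intensity against log time taken from 70 to 1610 s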). The following applies: recombinant KvBeta, 4-cyanobenzaldehyde reduction, at 10 µM, stronger effect = higher value.
For assay [5] the target is unchanged. Description: enhancers of rat Kvbeta2 NADPH turnover – biochemical, NADPH fluorescence, primary screen (AID 623).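 Also: fluorescence intensity change per second fitted from 20 to 320 s.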 The following applies: Recombinant KvBeta, NADPH fluorescence decrease slope, 10 min; at 10 µM; stronger effect = lower value.
In assay [6] the target is Alpha-2C adrenergic receptor (Homo sapiens) (UniProt P18825). Nature of the assay: compounds altering alpha2C-coupled GIRK flux – cell-based, HEK293 alpha2C/GIRK1/2, thallium flux, primary screen (AID 624;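 active = fluorescence slope after compound addition differing from the mean of all screened samples at 99.7% confidence, in either direction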;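 also: slope of fluorescence ratio to pre-addition baseline per second over 15 to 24 s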). The following applies: thallium flux BTC fluorescence, at 10 µM, actives lie on both sides.
A short description of assay [7]: blockers of RIG-like receptor reporter activation – cell-based, Sendai virus stimulus, luciferase, 10K MLSCN set, TLR/RLR signaling modifier project, primary screen (AID 602276;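 active = inhibition at or above 50% at 10 µM; inactive = inhibition below 50%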;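 also: firefly luciferase from ISG56 promoter only with Renilla not read in this screen; 0% = Sendai virus plus DMSO and 100% = medium plus DMSO without virus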). The following applies: HEK293 RL24 IRF3 luciferase reporter, at 10 µM, stronger effect = higher value. (In general: Reporter assays use an easily measured gene product as a stand-in for the process of interest.)

Assay [8] is described as follows: TLR3 IRF3 reporter activation blockers – cell-based, poly I:C stimulus, luciferase, 10K MLSCN set, primary screen (AID 602277;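 active = inhibition of the reporter signal at or above 50%; inactive = inhibition below 50%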). The following applies: HEK293-TLR3 RL24 IRF3 luciferase reporter, at 10 µM, stronger effect = higher value.

Sequence of Voltage-gated potassium channel subunit beta-2 (Rattus norvegicus) (P62483 whole entry, looked up): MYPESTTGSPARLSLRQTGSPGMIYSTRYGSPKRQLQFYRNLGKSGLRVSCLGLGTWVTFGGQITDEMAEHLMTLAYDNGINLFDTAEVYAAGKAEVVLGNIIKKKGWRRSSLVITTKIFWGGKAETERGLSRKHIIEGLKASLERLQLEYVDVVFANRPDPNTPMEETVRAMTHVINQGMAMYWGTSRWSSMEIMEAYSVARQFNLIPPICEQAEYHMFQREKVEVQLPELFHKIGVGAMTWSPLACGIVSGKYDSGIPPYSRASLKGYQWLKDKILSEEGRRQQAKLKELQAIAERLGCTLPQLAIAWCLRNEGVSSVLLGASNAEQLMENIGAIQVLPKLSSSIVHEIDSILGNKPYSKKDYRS
Sequence of Alpha-2C adrenergic receptor (Homo sapiens) (P18825 whole entry, looked up): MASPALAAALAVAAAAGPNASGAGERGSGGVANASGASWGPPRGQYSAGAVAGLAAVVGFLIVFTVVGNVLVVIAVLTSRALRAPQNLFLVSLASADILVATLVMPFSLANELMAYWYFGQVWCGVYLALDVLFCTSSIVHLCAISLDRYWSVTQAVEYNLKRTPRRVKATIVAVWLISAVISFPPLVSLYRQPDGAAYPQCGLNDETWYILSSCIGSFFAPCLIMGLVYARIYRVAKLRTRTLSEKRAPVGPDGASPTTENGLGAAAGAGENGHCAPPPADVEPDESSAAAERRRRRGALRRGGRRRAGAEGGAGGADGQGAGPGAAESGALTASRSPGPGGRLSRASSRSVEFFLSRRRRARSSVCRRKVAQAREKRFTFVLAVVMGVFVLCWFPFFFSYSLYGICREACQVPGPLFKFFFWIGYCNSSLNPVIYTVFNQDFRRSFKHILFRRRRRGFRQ

A word on the inhibition: it is the change of the read-out against control, counted positive when it falls. Take `O=C(CSc1ncnc2c1oc1ccccc12)Nc1ccccc1F`: the cell count in assay [1] was 613. Besides, the inhibition is -13.5% (inactive) in assay [1], -10.1% (inactive) in assay [3], 1.97% (inactive) in assay [7] and 16.6% (inactive) in assay [8]. The inhibition of aggregation in assay [2] is -13.9% (inactive). In addition, the results for the nuclei count in assay [2] and in assay [3] were 107% and 116%, respectively. Moreover, the fluorescence slope in assay [4] was -0.549 (inactive). In addition, the NADPH fluorescence slope in assay [5] was 3.9e-06 (inactive). Further, the slope in assay [6] was 0.00808 (inactive).
As to `CC1CN(C(=O)CSc2nnc(-c3ccncc3)n2-c2ccccc2)CC(C)O1` (centres undefined), the cell count in assay [1] is 447. For the same molecule, the inhibition was 2.9% (inactive) in assay [1], 71.2% (active) in assay [3], 20.7% (inactive) in assay [7] and 24.3% (inactive) in assay [8]. For the same molecule, in assay [2], the inhibition of aggregation was 4% (inactive). For the same molecule, the nuclei count in assay [2] is 101%; in assay [3] it was 124%. For the same molecule, in assay [4], the fluorescence slope was -0.605 (inactive). Also, the NADPH fluorescence slope in assay [5] is 5.9e-06 (inactive). In addition, the slope in assay [6] is 0.00638 (inactive).
In the case of `CCOC(=O)Cc1ccc(NS(=O)(=O)c2ccc(SC)cc2)cc1`, the cell count in assay [1] turned out to be 326. Besides, the inhibition in assay [1] is -7.2% (inactive); in assay [3], -95.5% (inactive); in assay [7] it was -2.4% (inactive); in assay [8], 9.62% (inactive). The inhibition of aggregation in assay [2] was -3.4% (inactive). Moreover, the nuclei count in assay [2] was determined as 97.6%; in assay [3], 109%. Moreover, in assay [4], the fluorescence slope was -0.494 (inactive). In assay [5], the NADPH fluorescence slope was -6.8e-05 (inactive). The slope in assay [6] is 0.00542 (inactive).
Regarding `CC1CC(C)CN(c2ncnc3c2cnn3-c2ccc(Cl)cc2)C1` (centres undefined), the cell count in assay [1] was 584. For the same molecule, the inhibition in assay [1] is 3.4% (inactive); in assay [3] it was -52.4% (inactive); in assay [7], 37.3% (inactive); in assay [8], 11.5% (inactive). Moreover, in assay [2], the inhibition of aggregation was 12.1% (inactive). In addition, the nuclei count was 79.5% in assay [2] and 112% in assay [3]. Besides, in assay [4], the fluorescence slope is -0.504 (inactive). In assay [5], the NADPH fluorescence slope is -2e-05 (inactive). Besides, the slope in assay [6] is 0.00874 (inactive).
`CN(C)S(=O)(=O)c1ccc2c(c1)c(=O)c(C(=O)NCCCN1CCCCCC1)cn2C`: in assay [1], the cell count is 707. The inhibition was -2.8% (inactive) in assay [1], -51.2% (inactive) in assay [3], 0.741% (inactive) in assay [7] and 31.9% (inactive) in assay [8]. The inhibition of aggregation in assay [2] was 4.4% (inactive). Moreover, the figures for the nuclei count in assay [2] and in assay [3] were 101% and 106%, respectively. Moreover, the fluorescence slope in assay [4] was -0.601 (inactive). In addition, the NADPH fluorescence slope in assay [5] was -3.3e-05 (inactive). For the same molecule, the slope in assay [6] is 0.00602 (inactive).
Take `Cc1ccc(-c2cc(C(=O)Nc3cc(C)on3)c3ccccc3n2)c(C)c1`: the cell count in assay [1] is 688. Also, the inhibition was 1.1% (inactive) in assay [1], -17.5% (inactive) in assay [3], 10.5% (inactive) in assay [7] and 38.8% (inactive) in assay [8]. In addition, the inhibition of aggregation in assay [2] is 11.6% (inactive). The results for the nuclei count in assay [2] and in assay [3] were 111% and 115%, respectively. Also, the fluorescence slope in assay [4] is -0.543 (inactive). The NADPH fluorescence slope in assay [5] was -4.3e-05 (inactive). Moreover, the slope in assay [6] was 0.00596 (inactive).
`Cn1c(=O)c2c(nc(SCCOc3ccc4ccc(=O)oc4c3)n2C)n(C)c1=O`: the cell count in assay [1] came out at 581. The inhibition was 3.3% (inactive) in assay [1], -34.8% (inactive) in assay [3], 5.44% (inactive) in assay [7] and 23.8% (inactive) in assay [8]. In addition, in assay [2], the inhibition of aggregation is 7.2% (inactive). In addition, the nuclei count is 107% in assay [2] and 95.1% in assay [3]. The fluorescence slope in assay [4] was -0.53 (inactive). The NADPH fluorescence slope in assay [5] is -3.8e-05 (inactive). In addition, the slope in assay [6] was 0.00534 (inactive).
Consider `CCOc1ccc(S(=O)(=O)NCC2CCCO2)c2cccnc12` (centres undefined), for which the cell count in assay [1] amounted to 365. In addition, the inhibition in assay [1] was -1.7% (inactive); in assay [3] it was 36.8% (inactive); in assay [7], 17.5% (inactive); in assay [8] it was 21.3% (inactive). In addition, the inhibition of aggregation in assay [2] was -30.7% (inactive). For the same molecule, the nuclei count in assay [2] was determined as 104%; in assay [3], 105%. Also, in assay [4], the fluorescence slope was -0.497 (inactive). In assay [5], the NADPH fluorescence slope is 8e-05 (inactive). Besides, the slope in assay [6] was 0.00707 (inactive).
Consider `N[C@@H](Cc1ccccc1)c1nnc2sc(SCc3ccccc3)nn12`, for which the cell count in assay [1] amounted to 444. The inhibition is -5.5% (inactive) in assay [1], -15.7% (inactive) in assay [3], 10.2% (inactive) in assay [7] and 98.1% (active) in assay [8]. The inhibition of aggregation in assay [2] is -1.7% (inactive). The nuclei count in assay [2] was determined as 84.8%; in assay [3], 114%. Moreover, in assay [4], the fluorescence slope is -0.43 (inactive). Besides, the NADPH fluorescence slope in assay [5] was -1.6e-06 (inactive). In assay [6], the slope was 0.00539 (inactive).
As to `Cc1ccc(C(=O)CC2(O)C(=O)N(C)c3ccc(Br)cc32)c(C)c1` (centres undefined), the cell count in assay [1] was found to be 614. The inhibition was -5% (inactive) in assay [1], -23.2% (inactive) in assay [3], 15.6% (inactive) in assay [7] and 31.5% (inactive) in assay [8]. Also, the inhibition of aggregation in assay [2] was -6.2% (inactive). Further, the nuclei count in assay [2] worked out at 107%; in assay [3] it was 123%. Further, in assay [4], the fluorescence slope is -0.457 (inactive). Besides, the NADPH fluorescence slope in assay [5] was -5.1e-05 (inactive). Also, in assay [6], the slope is 0.0058 (inactive).
Take `COC(=O)C1C(=O)c2c([nH]c(C(=O)OCCOC(C)C)c2C)CC1C` (centres undefined): the cell count in assay [1] is 304. In addition, the inhibition in assay [1] is -3.3% (inactive); in assay [3], -46.9% (inactive); in assay [7] it was -33.4% (inactive); in assay [8], -43.7% (inactive). Further, in assay [2], the inhibition of aggregation was -11.8% (inactive). The nuclei count in assay [2] came to 112%; in assay [3], 117%. For the same molecule, the fluorescence slope in assay [4] was -0.393 (inactive). In assay [5], the NADPH fluorescence slope is -5.7e-05 (inactive). The slope in assay [6] was 0.00401 (inactive).
For the molecule `Cc1cccc(NC(=O)C2CCCN2C(=O)OCC(C)C)c1C` (centres undefined), the cell count in assay [1] worked out at 728. Besides, the inhibition is -6.9% (inactive) in assay [1], -120% (inactive) in assay [3], 5.88% (inactive) in assay [7] and 14.1% (inactive) in assay [8]. Moreover, in assay [2], the inhibition of aggregation is -27.8% (inactive). Further, the nuclei count in assay [2] turned out to be 109%; in assay [3], 119%. The fluorescence slope in assay [4] was -0.322 (inactive). Also, in assay [5], the NADPH fluorescence slope was -6.4e-05 (inactive). The slope in assay [6] is 0.00484 (inactive).
For the molecule `CCn1cc(C(=O)N=c2sc3ccccc3n2C)c(=O)c2ccc(C)nc21`, the cell count in assay [1] came out at 450. Moreover, the inhibition is 3.7% (inactive) in assay [1], -27.5% (inactive) in assay [3], 6.49% (inactive) in assay [7] and 23% (inactive) in assay [8]. Further, in assay [2], the inhibition of aggregation was -5.2% (inactive). The nuclei count in assay [2] amounted to 107%; in assay [3], 97.3%. In assay [4], the fluorescence slope was -0.361 (inactive). Besides, in assay [5], the NADPH fluorescence slope was -6.4e-05 (inactive). Besides, in assay [6], the slope was 0.00595 (inactive).
As to `COc1ccc(OCCOC(=O)c2cccs2)cc1`, the cell count in assay [1] was 367. The inhibition in assay [1] was 14.9% (inactive); in assay [3], -11.5% (inactive); in assay [7], -2.79% (inactive); in assay [8], 4.6% (inactive). Moreover, the inhibition of aggregation in assay [2] was -30.1% (inactive). The nuclei count turned out to be 100% in assay [2] and 112% in assay [3]. The fluorescence slope in assay [4] was -0.604 (inactive). For the same molecule, in assay [5], the NADPH fluorescence slope was 7.3e-06 (inactive). Moreover, the slope in assay [6] was 0.00778 (inactive).
